Source: PubChem BioAssay (NCATS)
Inconclusive results are not listed. Activity calls are given as the source filed them. Calls come from the whole dose curve; as a rule, active = well fitted curve in the direction sought with a large enough effect; inconclusive = small, poorly fitted or top-dose-only effect, or another doubt; inactive = no such curve, though single readings can be large; an effect the other way counts as inactive or inconclusive.

Target: Calcium and integrin-binding protein 1 (Homo sapiens) (UniProt Q99828)
Assay: Primary qHTS for Identification of Calcium Integrin Binding Protein 1 (CIB1) Competitor (AID 1508620);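 note: GST tagged CIB1 binding a fluorescein labelled alphaIIb integrin peptide tracer; top concentration of the series differs between compounds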
Settings: CIB1-GST / FITC-alphaIIb peptide fluorescence polarization; series mostly up to 57.7 µM; activity change, negative = inhibition: at the top concentration
In short: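 CIB1-GST (1 uM final) and compound incubated 15 min at room temperature before adding FITC-alphaIIb peptide tracer (100 nM final). Competition for binding read by fluorescence polarization (ex 480, em 540) after another 15 min at room temperature.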
% is set by controls: 0 for no effect and ±100 for the full control effect.

Calcium and integrin-binding protein 1 (Homo sapiens), sequence (Q99828 whole entry, looked up): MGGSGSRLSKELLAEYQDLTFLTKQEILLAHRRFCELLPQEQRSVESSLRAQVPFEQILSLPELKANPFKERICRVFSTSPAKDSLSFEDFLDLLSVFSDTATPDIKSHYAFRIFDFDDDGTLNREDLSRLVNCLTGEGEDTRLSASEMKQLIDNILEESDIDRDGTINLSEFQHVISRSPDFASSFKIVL

Compound | outcome | activity change, negative = inhibition
C[C@@H]1CN(Cc2ccc(F)cc2)[C@@H](C)CN1C(=O)c1cc2c(C(=O)C(=O)N(C)C)cn(C)c2cc1Cl | inactive | –
OCCn1cc(-c2cnc3nnn(Cc4ccc5ncccc5c4)c3n2)cn1 | inactive | –
CN(C)C(=O)c1ccc(S(=O)(=O)c2ccc(NC(=O)[C@@](C)(O)C(F)(F)F)c(Cl)c2)cc1 | inactive | –
CNC(=O)c1ccc(N2C(=S)N(c3ccc(C#N)c(C(F)(F)F)c3)C(=O)C2(C)C)cc1F | – | 1.23% (inactive)
CC(=O)NC(C)c1ccc(Oc2ccc(OC(C)C)cc2)cc1 (configuration not stated) | – | 1.93% [at 228 µM] (inactive)
CC(C)(C)OC(=O)CN(Cc1ccc(Cl)cc1)Cc1ccc([N+](=O)[O-])s1 | – | -1.54% (inactive)
Cc1ccccc1C(C(=O)NC1CCCC1)N(C(=O)Cn1cnc2ccccc21)c1cccc(F)c1 (configuration not stated) | – | -7.81% (inactive)
CCC(=O)N[C@H]1CC[C@H](C(=O)N(C)c2ccc(-c3nc4ccccc4o3)cc2)C1 | – | -7.77% (inactive)
Nc1nccc(-c2ccc3noc(-c4ccc(Cl)cc4)c3c2)n1 | – | 1.69% (inactive)
N#CC[C@H](C1CCCC1)n1cc(-c2ncnc3[nH]ccc23)cn1 | inactive | –
COc1cc2nccc(Oc3ccc(NC(=O)NC4CC4)c(Cl)c3)c2cc1C(N)=O | inactive | –
Cc1cnc(Nc2ccc(OCCN3CCCC3)cc2)nc1Nc1cccc(S(=O)(=O)NC(C)(C)C)c1 | inactive | –
CCOc1ccc(Cc2cc([C@@H]3O[C@H](CO)[C@@H](O)[C@H](O)[C@@H]3O)ccc2Cl)cc1 | – | 0.0626% (inactive)
CCOc1ccn(-c2ccc(F)cc2)c(=O)c1C(=O)Nc1ccc(Oc2ccnc(N)c2Cl)c(F)c1 | inactive | –
C[C@]12CC[C@H](O)CC1=CC[C@@H]1[C@H]2CC[C@]2(C)C(c3cccnc3)=CC[C@H]12 | – | -1.62% [at 30.2 µM] (inactive)
CN(C(=O)c1ccc(F)cc1C(F)(F)F)C1CCN(c2nnc(-c3ccnn3C)c3ccccc23)CC1 | inactive | –
CCCS(=O)(=O)Nc1ccc(F)c(C(=O)c2c[nH]c3ncc(Cl)cc23)c1F | inactive | –
CCOc1cc(C(=O)Nc2ccc(Cl)c(-c3nc4ccccc4[nH]3)c2)cc(OCC)c1OCC | inactive | –

Compound | outcome | activity change, negative = inhibition
c1ccc(-c2nn3c(c2-c2ccnc4cc(OCCN5CCOCC5)ccc24)CCC3)nc1 | – | -2.41% (inactive)
CCOC(=O)N[C@@H]1CC[C@@H]2[C@@H](C1)C[C@H]1C(=O)O[C@H](C)[C@H]1[C@@H]2C=Cc1ccc(-c2cccc(F)c2)cn1 | – | 1.99% (inactive)
COc1nc(-c2ccc3c(c2)OCO3)n(-c2ccc(NC(=O)CSc3ccccc3)cc2)n1 | inactive | –
O=C(NOC[C@H](O)CO)c1ccc(F)c(F)c1Nc1ccc(I)cc1F | inactive | –
CC1(C)SCCN(S(=O)(=O)c2ccc(OCC#CCO)cc2)[C@@H]1C(=O)NO | – | 0.575% (inactive)
CC(C)OC(=O)C1=CN(C(=O)c2ccc(F)c(F)c2)CC(C)(C)c2c1[nH]c1ccccc21 | inactive | –
Cc1ccnc(NS(=O)(=O)c2ccc(NC(=O)Nc3ccc(S(=O)(=O)Nc4nccc(C)n4)cc3)cc2)n1 | inactive | –
CC[C@@H](C)[C@H](NC(=O)[C@H](CC1CCCCC1)NC(=O)c1ccno1)C(=O)N1CCC2(CCc3ccccc32)CC1 | inactive | –
Oc1cccc(-c2nc(N3CCOCC3)c3oc4ncccc4c3n2)c1 | – | -1.61% [at 114 µM] (inactive)
O=c1[nH]c(-c2ccc(C(F)(F)F)cc2)nc2c1CSCC2 | inactive | –
CC1(C)CNc2cc(NC(=O)c3cccnc3NCc3ccncc3)ccc21 | inactive | –
COc1ccc(-c2c(-c3ccc(O)cc3O)n[nH]c2C)cc1 | – | -2.12% [at 114 µM] (inactive)
O=C1[C@H](Cc2ccc(O)cc2)N2C(=O)CCN(C(=O)NCc3ccccc3)[C@H]2CN1Cc1cccc2ccccc12 | – | 1.96% (inactive)
COc1ccc2c3n(c(=NC(=O)c4cccnc4)nc2c1OC)CCN3 | – | 0.407% (inactive)
COc1cc2c(cc1OC)CN(CCc1ccc(NC(=O)c3cccc4c(=O)c5cccc(OC)c5[nH]c34)cc1)CC2 | inactive | –
Nc1nc2[nH]cc(CCc3ccc(C(=O)N[C@@H](CCC(=O)O)C(=O)O)cc3)c2c(=O)[nH]1 | – | -4.1% (inactive)
CCN(CC)CCCC(C)Nc1nc(C)cc(Nc2ccc3nc(C)cc(N)c3c2)n1 (configuration not stated) | – | 1.01% (inactive)
CNCc1ccc(-c2[nH]c3cc(F)cc4c3c2CCNC4=O)cc1 | inactive | –

Tested on: not listed separately
Assay: Primary qHTS for small molecule stabilizers of the endoplasmic reticulum resident proteome: Secreted ER Calcium Modulated Protein (SERCaMP) assay (AID 1508630)
Settings: SH-SY5Y GLuc-SERCaMP (Gaussia luciferase released on ER calcium loss) secretion, thapsigargin, luminescence; series mostly up to 38.4 µM; activity change, negative = inhibition: at the top concentration
In short: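 GLuc-SERCaMP-expressing SH-SY5Y cells, pretreated 16 h with compound, are challenged with thapsigargin to empty ER calcium stores; after 4 h, coelenterazine is added directly to the medium and luminescence is imaged.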

Compound | activity change, negative = inhibition
C[C@@H]1CN(Cc2ccc(F)cc2)[C@@H](C)CN1C(=O)c1cc2c(C(=O)C(=O)N(C)C)cn(C)c2cc1Cl | 156% (inactive)
OCCn1cc(-c2cnc3nnn(Cc4ccc5ncccc5c4)c3n2)cn1 | 95.8% (inactive)
CN(C)C(=O)c1ccc(S(=O)(=O)c2ccc(NC(=O)[C@@](C)(O)C(F)(F)F)c(Cl)c2)cc1 | 0% (inactive)
CNC(=O)c1ccc(N2C(=S)N(c3ccc(C#N)c(C(F)(F)F)c3)C(=O)C2(C)C)cc1F | 0% (inactive)
CC(=O)NC(C)c1ccc(Oc2ccc(OC(C)C)cc2)cc1 (configuration not stated) | 26.6% (inactive)
CC(C)(C)OC(=O)CN(Cc1ccc(Cl)cc1)Cc1ccc([N+](=O)[O-])s1 | 65.9% (inactive)
Cc1ccccc1C(C(=O)NC1CCCC1)N(C(=O)Cn1cnc2ccccc21)c1cccc(F)c1 (configuration not stated) | 65.1% (inactive)
CCC(=O)N[C@H]1CC[C@H](C(=O)N(C)c2ccc(-c3nc4ccccc4o3)cc2)C1 | 109% (inactive)
Nc1nccc(-c2ccc3noc(-c4ccc(Cl)cc4)c3c2)n1 | -6% (inactive)
N#CC[C@H](C1CCCC1)n1cc(-c2ncnc3[nH]ccc23)cn1 | -10.8% (inactive)
COc1cc2nccc(Oc3ccc(NC(=O)NC4CC4)c(Cl)c3)c2cc1C(N)=O | 115% (inactive)
Cc1cnc(Nc2ccc(OCCN3CCCC3)cc2)nc1Nc1cccc(S(=O)(=O)NC(C)(C)C)c1 | 0% (inactive)
CCOc1ccc(Cc2cc([C@@H]3O[C@H](CO)[C@@H](O)[C@H](O)[C@@H]3O)ccc2Cl)cc1 | 82.8% (inactive)
CCOc1ccn(-c2ccc(F)cc2)c(=O)c1C(=O)Nc1ccc(Oc2ccnc(N)c2Cl)c(F)c1 | 0% (inactive)
C[C@]12CC[C@H](O)CC1=CC[C@@H]1[C@H]2CC[C@]2(C)C(c3cccnc3)=CC[C@H]12 | 6.86% [at 21.6 µM] (inactive)
CN(C(=O)c1ccc(F)cc1C(F)(F)F)C1CCN(c2nnc(-c3ccnn3C)c3ccccc23)CC1 | 0% (inactive)
CCCS(=O)(=O)Nc1ccc(F)c(C(=O)c2c[nH]c3ncc(Cl)cc23)c1F | 50.7% (inactive)
CCOc1cc(C(=O)Nc2ccc(Cl)c(-c3nc4ccccc4[nH]3)c2)cc(OCC)c1OCC | 0% (inactive)

Compound | activity change, negative = inhibition
c1ccc(-c2nn3c(c2-c2ccnc4cc(OCCN5CCOCC5)ccc24)CCC3)nc1 | 6.51% (inactive)
CCOC(=O)N[C@@H]1CC[C@@H]2[C@@H](C1)C[C@H]1C(=O)O[C@H](C)[C@H]1[C@@H]2C=Cc1ccc(-c2cccc(F)c2)cn1 | 101% (inactive)
COc1nc(-c2ccc3c(c2)OCO3)n(-c2ccc(NC(=O)CSc3ccccc3)cc2)n1 | 9.29% (inactive)
O=C(NOC[C@H](O)CO)c1ccc(F)c(F)c1Nc1ccc(I)cc1F | 146% (inactive)
CC1(C)SCCN(S(=O)(=O)c2ccc(OCC#CCO)cc2)[C@@H]1C(=O)NO | 3.69% (inactive)
CC(C)OC(=O)C1=CN(C(=O)c2ccc(F)c(F)c2)CC(C)(C)c2c1[nH]c1ccccc21 | 110% (inactive)
Cc1ccnc(NS(=O)(=O)c2ccc(NC(=O)Nc3ccc(S(=O)(=O)Nc4nccc(C)n4)cc3)cc2)n1 | -54.6% (inactive)
CC[C@@H](C)[C@H](NC(=O)[C@H](CC1CCCCC1)NC(=O)c1ccno1)C(=O)N1CCC2(CCc3ccccc32)CC1 | -4.79% (inactive)
Oc1cccc(-c2nc(N3CCOCC3)c3oc4ncccc4c3n2)c1 | 58.8% [at 76.3 µM] (inactive)
O=c1[nH]c(-c2ccc(C(F)(F)F)cc2)nc2c1CSCC2 | 116% (inactive)
CC1(C)CNc2cc(NC(=O)c3cccnc3NCc3ccncc3)ccc21 | 180% (inactive)
COc1ccc(-c2c(-c3ccc(O)cc3O)n[nH]c2C)cc1 | -15.4% [at 76.3 µM] (inactive)
O=C1[C@H](Cc2ccc(O)cc2)N2C(=O)CCN(C(=O)NCc3ccccc3)[C@H]2CN1Cc1cccc2ccccc12 | 5.11% (inactive)
COc1ccc2c3n(c(=NC(=O)c4cccnc4)nc2c1OC)CCN3 | 72.2% (inactive)
COc1cc2c(cc1OC)CN(CCc1ccc(NC(=O)c3cccc4c(=O)c5cccc(OC)c5[nH]c34)cc1)CC2 | 151% (inactive)
Nc1nc2[nH]cc(CCc3ccc(C(=O)N[C@@H](CCC(=O)O)C(=O)O)cc3)c2c(=O)[nH]1 | -43.7% (inactive)
CCN(CC)CCCC(C)Nc1nc(C)cc(Nc2ccc3nc(C)cc(N)c3c2)n1 (configuration not stated) | 4.86% (inactive)
CNCc1ccc(-c2[nH]c3cc(F)cc4c3c2CCNC4=O)cc1 | -29% (inactive)
